PubChem BioAssay AID1224856 (National Center for Advancing Translational Sciences (NCATS), 2016)
Records with an inconclusive call do not appear. A call without a number means that no potency is given here. The source made the active and inactive calls. The call rests on the fitted dose curve; in most records, active means well fitted curve in the direction sought with a large enough effect; inconclusive means small, poorly fitted or top-dose-only effect, or another doubt; inactive means no such curve, though single readings can be large or run the other way.

Experiment: Cell viability assay for measurement of the protective activity of small molecules against cell death caused by Zika virus infection in human astrocytes
Settings: human astrocytes ZIKV-induced death, ATP luminescence, 72 h; series mostly up to 46.1 µM
Text: National Center for Advancing Translational Sciences [NCATS] Johns Hopkins University School of Medicine Florida State University Assay Overview: Zika virus infection causes cell death in certain cell types including human neural progenitor cells (hNPCs), astrocytes, and astrocytoma cell line (SNB-19). This cell viability assay measures the ATP content (level) in human astrocytes using a luminescence readout that is proportional to viable cell numbers. Decrease in the luminescence signal after Zika virus infection indicates the cell death caused by Zika virus. Small molecule inhibitors […] the decreased luminescence signal after Zika virus infection, indicating the protective effect of that small molecule on the cell death caused by Zika virus infection. This observed protective effect of small molecules against Zika virus induced cell death may result from inhibition of virus replication or cellular response to the virus infection.
Assay Protocol Summary: The medium for astrocytes contains AM basal medium (ScienCell, Cat.# 1801), AGS (ScienCell, Cat.# 1801), 10% FBS, and 1% Pen/Strep. The ATP content assay kit (PerkinElmer, Cat.# 6016731) was used to determine cell viability. The reagent was reconstituted and prepared as described by the manufacturer. Cells were seeded in 384- or 1536-well assay plates and cultured at 37 C with 5% CO2 for 16 to 20 hours. The typical cell seeding density in the 1536-well plate assay is 350 cells/well in 3 ul medium for astrocytes in the tissue cultured treated/PDL coated plates. Compounds were added to cells and incubated for one hour before addition of ZIKV solution to cells (2 FFU/cell). After incubation at 37 C with 5% CO2 for 72 hours, the reagent mixture of the ATP content assay kit was added to each well, followed by incubation at room temperature for 10 minutes. The luminescence intensity of the assay plates was measured using a ViewLux plate reader (PerkinElmer). […] The percentage inhibitions of the decreased cell viability by small molecule inhibitors were then calculated.

Structure (SMILES)	Potency
COc1cccc(-c2cc(=O)c3ccccc3o2)c1N	inactive
O=C(Nc1cc2cc[nH]c2cn1)c1ccccc1	inactive
CN(C)CCCSc1ccccc1NC(=O)/C=C/c1ccccc1	inactive
O=C(O)[C@H](CC(=O)N1C[C@@H]2CCCC[C@H]2C1)Cc1ccccc1	inactive
O=C(O)[C@@H](c1ccc(OCc2ccc3ccccc3n2)cc1)C1CCCC1	inactive
CN(C)c1ccc(C(=C2C=CC(=[N+](C)C)C=C2)c2ccccc2)cc1	inactive
CN(C)c1cc(NC(=O)CNC(C)(C)C)c(O)c2c1C[C@@H]1C[C@H]3[C@H](N(C)C)C(=O)C(C(N)=O)=C(O)[C@@]3(O)C(=O)C1=C2O	inactive
Cc1nc(N)sc1-c1ccnc(Nc2ccc(N3CCOCC3)cc2)n1	inactive
COc1ccc2nc(NC(=O)Nc3ccccc3)sc2c1	inactive
O=c1c2ccccc2[se]n1-c1ccccc1	inactive
CC[n+]1c(-c2ccccc2)c2cc(N)ccc2c2ccc(N)cc21	1.95 µM (active)
CCN1CCC(n2cc(CNc3cc(Cl)c4ncc(C#N)c(Nc5ccc(F)c(Cl)c5)c4c3)nn2)CC1	inactive
CCCCCCOc1ccccc1C(N)=O	inactive
CC(=Cc1ccccc1)C=C1SC(=S)N(CC(=O)O)C1=O	inactive
O=C(O)c1cccc(-c2noc(-c3ccccc3F)n2)c1	inactive
Cc1ccc([N+](=O)[O-])[c]2c1[O][Hg]2	inactive
CO[C@H]1C(=O)[C@]2(C)[C@@H](OC)C[C@H]3OC[C@@]3(OC(C)=O)[C@H]2[C@H](OC(=O)c2ccccc2)[C@]2(O)C[C@H](OC(=O)[C@H](O)[C@@H](NC(=O)OC(C)(C)C)c3ccccc3)C(C)=C1C2(C)C	inactive
CC[C@]1(O)C[C@H]2CN(CCc3c([nH]c4ccccc34)[C@@](C(=O)OC)(c3cc4c(cc3OC)N(C=O)[C@H]3[C@@](O)(C(=O)OC)[C@H](OC(C)=O)[C@]5(CC)C=CCN6CC[C@]43[C@@H]65)C2)C1	inactive
Cc1ccc2c(n1)Oc1ccc(C(C)C(=O)OCC(=O)N(C)C)cc1C2 (stereo not given)	inactive
COc1cccc2c1C(=O)c1c(O)c3c(c(O)c1C2=O)C[C@@](O)(C(=O)CO)CC3OC1CC(N2CCOC(OC)C2)C(O)C(C)O1 (stereo not given in full)	0.436 µM (active)

Structure (SMILES)	Potency
CCOC1OC(=O)C[C@H]1NC(=O)[C@@H]1CCCN1C(=O)[C@@H](NC(=O)c1ccc(N)c(Cl)c1)C(C)(C)C (stereo not given in full)	inactive
NC(=O)c1cccc2[nH]c(-c3ccc([C@H]4CCCN4)cc3F)nc12	inactive
CC(C(=O)O)c1ccc2c(c1)[nH]c1ccc(Cl)cc12 (stereo not given)	inactive
N#CC1(c2ccc(NC(=O)c3cccnc3NCc3ccncc3)cc2)CCCC1	inactive
CC(C)c1ccc2oc3nc(N)c(C(=O)O)cc3c(=O)c2c1	inactive
CN1CCN(c2cc3c(nn2)Oc2ccccc2N3C)CC1	inactive
CN1CC[C@@]2(C)c3cc(OC(=O)Nc4ccccc4)ccc3N(C)[C@@H]12	inactive
Nc1ccc(N=Nc2ccccc2)c(N)n1	inactive
CC(C(=O)O)c1ccc(C(=O)c2ccccc2)s1 (stereo not given)	inactive
CC(C)[N+](C)(CCC(C(N)=O)(c1ccccc1)c1ccccc1)C(C)C	inactive
Clc1ccccc1-c1nc(-c2ccncc2)no1	inactive
Cc1cccc(/C=C/c2ccccc2)n1	inactive
Cc1csc(NC(=O)c2sc3nc4c(c(C(F)(F)F)c3c2N)CCC4)n1	inactive
COc1ccc(C=CC(=O)Nc2ccccc2C(=O)O)cc1OC	inactive
CCCSc1ccc2nc(NC(=O)OC)[nH]c2c1	inactive
CCOCCOC(=O)/C=C/c1ccc(OC)cc1	inactive
CC(=C(CCOC(=O)C(C)C)SSC(CCOC(=O)C(C)C)=C(C)N(C=O)Cc1cnc(C)nc1N)N(C=O)Cc1cnc(C)nc1N	inactive
Cc1c(C(=O)O)c(O)cc2c1C(=O)c1c(O)c([C@@H]3O[C@H](CO)[C@@H](O)[C@H](O)[C@H]3O)c(O)c(O)c1C2=O	inactive
c1ccc2[nH]c(-c3cscn3)nc2c1	inactive
CC=CC[C@@H](C)C(=O)[C@H]1C(=O)N[C@@H](C(C)C)C(=O)N(C)CC(=O)N(C)[C@@H](CC(C)C)C(=O)N[C@@H](C(C)C)C(=O)N(C)[C@@H](CC(C)C)C(=O)N[C@@H](C)C(=O)N[C@H](C)C(=O)N(C)[C@@H](CC(C)C)C(=O)N(C)[C@@H](CC(C)C)C(=O)N(C)[C@@H](C(C)C)C(=O)N1C	inactive
